Screening data from PubChem BioAssay.
L3MBTL1 inh-1 – L3MBTL1 (human) inhibition; AlphaScreen L3MBTL1–H3K9me1 peptide binding; Q9Y468; AID 485360; Potency, µM (doses to about 57.1 µM), inactives show at the highest dose activity, negative = inhibition, usual class: inhibitors; hit rate 0.66% among 230,000; also: % is scaled to controls: 0 for no effect and ±100 for the full control effect; nearly all actives have a fitted effect of over 60% in size
Target sequence (Q9Y468 whole entry, looked up): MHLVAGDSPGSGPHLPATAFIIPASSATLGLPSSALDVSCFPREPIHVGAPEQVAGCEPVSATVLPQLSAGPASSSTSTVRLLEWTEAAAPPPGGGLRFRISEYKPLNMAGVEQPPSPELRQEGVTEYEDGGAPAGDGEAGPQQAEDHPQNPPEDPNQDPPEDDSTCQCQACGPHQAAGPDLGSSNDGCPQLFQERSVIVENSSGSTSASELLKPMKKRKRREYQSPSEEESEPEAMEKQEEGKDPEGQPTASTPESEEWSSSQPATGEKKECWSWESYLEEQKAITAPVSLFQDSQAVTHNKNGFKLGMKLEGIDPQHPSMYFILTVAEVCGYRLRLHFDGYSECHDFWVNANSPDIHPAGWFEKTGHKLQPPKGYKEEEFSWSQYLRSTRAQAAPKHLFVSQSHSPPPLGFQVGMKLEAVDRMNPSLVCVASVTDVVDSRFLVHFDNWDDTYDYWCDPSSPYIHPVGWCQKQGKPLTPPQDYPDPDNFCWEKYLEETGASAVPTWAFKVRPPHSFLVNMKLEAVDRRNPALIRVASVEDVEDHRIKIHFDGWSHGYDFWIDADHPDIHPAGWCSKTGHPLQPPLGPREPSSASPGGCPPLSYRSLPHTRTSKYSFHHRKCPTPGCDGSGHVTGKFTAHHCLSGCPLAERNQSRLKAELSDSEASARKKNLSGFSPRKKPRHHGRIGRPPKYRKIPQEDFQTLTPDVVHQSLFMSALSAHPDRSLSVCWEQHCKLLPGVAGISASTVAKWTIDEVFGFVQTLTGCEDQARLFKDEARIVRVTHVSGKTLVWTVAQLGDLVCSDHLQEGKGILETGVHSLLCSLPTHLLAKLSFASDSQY
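L3MBTL1 (50 nM) pre-complexed 30 min with biotinylated H3(1-15)K9me1 peptide (75 nM), then compounds added for 30 min at room temperature; AlphaScreen streptavidin donor/nickel chelate acceptor beads (10 ug/mL final) read after 30 min dark incubation.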
APE1 inh-1 – APE1 (human) endonuclease inhibition; hit rate 0.35% among 350,000; AID 2517; recombinant APE1, TAMRA/BHQ-2 abasic DNA cleavage fluorescence; Potency, µM (highest dose often 65.8 µM), for the others: at the top dose activity change, negative = inhibition, most hits filed as inhibitors; P27695;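 also: plate controls were vehicle for no effect and reference inhibitor for full effect; nearly all actives have a fitted effect of over 55% in size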
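Step 1: APE1 (0.75 nM) with compound, 15 min RT. Step 2: add 50 nM fluorophore/quencher THF duplex. Step 3: three fluorescence reads 60 s apart (525/598 nm); read 3 minus read 1 = reaction progress.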
RECQ1 inh-1 – inhibitors of human RECQ1 DNA helicase; P46063; RECQ1 DNA unwinding, red fluorescence kinetic read; Potency, µM (highest dose often 57.3 µM), without a hit: at the top dose activity, negative = inhibition, most hits filed as inhibitors; hit rate 0.54% among 240,000; AID 2549;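 also: plate controls were vehicle for no effect and no enzyme for full effect; nearly all actives have a fitted effect of over 30% in size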
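50 nM RECQ1T1 preincubated 15 min with compound in Tris pH 8.0 buffer with MgCl2, DTT, Tween-20 and 2.5 ug/ml poly(dI-dC); started with 200 nM TAMRA/BHQ-2 forked duplex and 2 mM ATP. Unwinding read as fluorescence (525/598 nm), two reads 2 h apart.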
BLM inh-1 – inhibitors of human Bloom syndrome helicase BLM | recombinant BLM DNA unwinding, fluorescence dequenching | Potency, µM (titrated, usually from 56.1 µM), inactives show at the highest dose activity change, negative = inhibition, usual class: inhibitors | hit rate 0.2% among 350,000;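 also: plate controls were vehicle for no effect and no enzyme for full effect; nearly all actives have a fitted effect of over 35% in size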
JMJD2E inh – blocks human JMJD2E demethylase activity. B2RXH2. hit rate 1.6% among 230,000. Potency, µM (doses to about 57.1 µM), inactives show at the highest dose activity change, negative = inhibition, actives largely listed as inhibitors. JMJD2E catalytic domain, FDH-coupled NADH fluorescence (FDH is formaldehyde dehydrogenase);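 also: 0% = wells with enzyme and -100% = buffer wells without enzyme; nearly all actives have a fitted effect of over 50% in size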
RGS12 GoLoco inh – inhibitors of human Gai1-RGS12 GoLoco interaction (red fluorophore) | hit rate 0.44% among 230,000 | Gai1:RGS12 GoLoco peptide FP, rhodamine, 10 min | P63096 | Potency, µM (highest dose often 61.6 µM), for inactives: top-dose activity, negative = inhibition, actives largely listed as inhibitors; active = well fitted inhibition curve with a large enough effect, not every such curve was filed as active; inactive = no such curve, though single readings can be large or run the other way; also: % is scaled to controls: 0 for no effect and ±100 for the full control effect; nearly all actives have a fitted effect of over 30% in size
DNA dye displace – displaces fluorescent dye from DNA, flagging APE1 artifacts; AID 2564; DNA fluorescent dye displacement counterscreen, fluorescence; Potency, µM (series often up to 28.5 µM), for the others: at the top dose activity change, negative = inhibition, hits mostly inhibitors; hit rate 7% among 480; shares compounds with APE1 inh-1;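 also: loss of thiazole orange fluorescence as the dye is displaced from duplex DNA; 0% = ThO with dsDNA and no compound and -100% = ThO without dsDNA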
Endo IV inh – counter-screen for APE1 inhibitors: inhibitors of E. coli endonuclease IV; shares compounds with APE1 inh-1; E. coli Endo IV, fluorogenic AP-site DNA cleavage; Potency, µM (doses to about 27.1 µM), for the others: at the top dose activity change, negative = inhibition, most hits filed as inhibitors; hit rate 4% among 560; AID 2565;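 also: plate controls were uninhibited enzyme wells for no effect and no enzyme buffer wells for full effect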
APE1 inh-2 – confirmation of inhibitors of human APE1 endonuclease. shares compounds with APE1 inh-1. purified APE1, fluorogenic abasic-site DNA cleavage. Potency, µM (doses to about 57.1 µM), for the others: top-dose activity change, negative = inhibition, hits mostly inhibitors. hit rate 44% among 750. AID 2572; also: % is scaled to controls: 0 for no effect and ±100 for the full control effect; nearly all actives have a fitted effect of over 30% in size
APE1 FP inh – APE1 (human) DNA binding inhibition, fluorescence polarization; shares compounds with APE1 inh-1; APE1 binding to TAMRA-labelled double-stranded DNA, fluorescence polarization displacement; Potency, µM (top dose mostly 28.5 µM), inactives show at the top dose activity, negative = inhibition, hits mostly inhibitors; hit rate 7% among 480; AID 2573; also: % is scaled to controls: 0 for no effect and ±100 for the full control effect
BLM inh-2 – BLM (human) helicase inhibition, confirmation; AID 2585; shares compounds with BLM inh-1; Potency, µM, for the others: max response, negative = inhibition, actives largely listed as inhibitors; BLM DNA unwinding, fluorescence quenching, biochemical; hit rate 40% among 220;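 also: strand separation dequenches TAMRA so unwinding raises red fluorescence; series mostly up to about 69 µM; % is scaled to controls: 0 for no effect and ±100 for the full control effect; nearly all actives have a fitted effect of over 45% in size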
RECQ1 inh conf – confirmation of human RECQ1 helicase inhibitors | shares compounds with RECQ1 inh-1 | RECQ1 helicase DNA unwinding, fluorescence | Potency, µM (highest dose often 229 µM), for the others: at the highest dose activity change, negative = inhibition, usual class: inhibitors | hit rate 28% among 610; also: % is scaled to controls: 0 for no effect and ±100 for the full control effect; nearly all actives have a fitted effect of over 45% in size
RECQ1 ADP FP – ADP displacement flagged in RECQ1 inhibitor counter-screen; shares compounds with RECQ1 inh-1; ADP fluorescence polarization displacement counterscreen; Potency, µM (titrated, usually from 228 µM), for the others: at the top dose activity change, negative = inhibition, hits mostly inhibitors; hit rate 27% among 530; also: % is scaled to controls: 0 for no effect and ±100 for the full control effect; nearly all actives have a fitted effect of over 45% in size
RECQ1 inh-2 – confirmation of human RECQ1 helicase inhibitors. shares compounds with RECQ1 inh-1. recombinant RECQ1 DNA unwinding, red fluorescence. Potency, µM (doses to about 119 µM), inactives show at the top dose activity, negative = inhibition, hits mostly inhibitors. hit rate 15% among 1,100. AID 504841; also: % is scaled to controls: 0 for no effect and ±100 for the full control effect; nearly all actives have a fitted effect of over 50% in size
L3MBTL1 inh-2 – validation of human L3MBTL1 methyl-lysine binding inhibitors. shares compounds with L3MBTL1 inh-1. L3MBTL1 methyl-lysine binding inhibition, biochemical qHTS. Potency, µM, hits mostly inhibitors. hit rate 91% among 500; also: nearly all actives have a fitted effect of over 70% in size
AlphaScreen ctr2 – interferes with AlphaScreen signal in L3MBTL1 counterscreen. shares compounds with L3MBTL1 inh-1. AlphaScreen counterscreen, signal inhibition. Potency, µM (doses to about 57.1 µM), inactives show at the highest dose activity change, negative = inhibition, most hits filed as inhibitors. 500 tested, under 10 active; also: 0% is about no effect
Numbers without * were called inactive; i = inactive; ? = inconclusive; / = no result given; [ ] = dose if it differs, or a comment. The full list was thinned out, with hits kept by preference. Unless noted, calls follow the shape of the dose curve; as a rule, active = well fitted curve in the direction sought with a large enough effect; inconclusive = small, poorly fitted or top-dose-only effect, or another doubt; inactive = no such curve, though single readings can be large; an effect the other way counts as inactive or inconclusive. Potency is read from the fitted curve at half-maximal effect.

SMILES	L3MBTL1 inh-1	APE1 inh-1	RECQ1 inh-1	BLM inh-1	JMJD2E inh	RGS12 GoLoco inh	DNA dye displace	Endo IV inh	APE1 inh-2	APE1 FP inh	L3MBTL1 inh-2	AlphaScreen ctr2	others
O=S(=O)(C[C@H](O)C(Cl)(Cl)Cl)NNc1ccccc1	/	/	/	/	/	-5%[14.2 µM]	/	/	/	/	/	/
COCC(=O)N1CCc2nc(-c3ccccc3)c3c(c2C1)CO[C@@H](C)C3	/	12%[12.4 µM]	i[11.5 µM]	-1%[12.4 µM]	9%[11.4 µM]	6%[14.2 µM]	/	/	/	/	/	/
COc1ccc(N2Cc3cccc(C(=O)N4CCN(C(=O)c5ccco5)CC4)c3C2=O)cc1	28µM*	11µM*	10µM*	18µM*	-9%	6%	/	/	28µM*	/	2.7*	-16%	BLM inh-2=23µM*;RECQ1 inh conf=40µM*;RECQ1 ADP FP=?;RECQ1 inh-2=16µM*
O=C(Nc1cccc(S(=O)(=O)NC2=NCCCCC2)c1)c1cc(-c2ccco2)nc2ccccc12	35µM*	13µM*	20µM*	?	?	19%	-11%	7%	?	-13%	3*	3%	RECQ1 inh-2=?
Clc1ccc(-c2csc(N/N=C/c3cccnc3)n2)c(Cl)c1	-10%	17%	-14%	-13%	5%	-5%	/	/	-22%	/	/	/
Fc1cc(F)c2nc(Nc3nc4cc5c(cc4s3)OCO5)sc2c1	-14%	9%	?	10µM*	194%	7%	/	/	/	/	/	/	BLM inh-2=?
Cc1cccc(N(C)C(=O)CCS(=O)(=O)c2ccc3c(c2)oc(=O)n3C)c1	/	/	/	0%	/	/	/	/	/	/	/	/
Cc1ccc(Cl)cc1Nc1nc(N2CCOCC2)nc(N2CCOCC2)n1	/	16%	/	-4%	/	/	/	/	/	/	/	/
Cc1ccc(-c2nn3c(C)nnc3s2)cc1NC(=O)c1ccc(-c2cccc(Cl)c2)o1	22µM*	9%	13µM*	-14%	-16%	157%	/	/	/	/	7.5*	2%	BLM inh-2=-12%;RECQ1 ADP FP=29%[91.9 µM];RECQ1 inh-2=?
Cc1ccc(/C=c2\sc3nc(-c4ccco4)nn3c2=O)o1	7.9µM*	5.6µM*	8%	25µM*	?	120%	?	-9%	7.9µM*	15%	17*	1%	BLM inh-2=-10%
COc1ccc(-c2csc(NC(=O)c3ccc(S(=O)(=O)N4CCc5ccccc5C4)cc3)n2)c(OC)c1	2%	17%	i	-4%	1%	7%	/	/	/	/	/	/	RECQ1 inh conf=4%;RECQ1 ADP FP=-10%
O=c1cc(O)cc(/C=C/c2ccc(O)c(O)c2)o1	/	0.71µM*	0.79µM*	/	?	-5%	/	3%[57.1 µM]	-18%	/	/	/	RECQ1 inh conf=11%;RECQ1 ADP FP=?
CCOC(=O)c1cc(-c2ccc(N3CCOCC3)cc2)nn1-c1ccccc1C(=O)O	14µM*	2.5µM*	11µM*	-25%	?	-3%	3%	?	?	?	6.7*	5%	RECQ1 inh conf=45µM*;RECQ1 ADP FP=36%[91.9 µM];RECQ1 inh-2=?
CC(C)(C)NC[C@H](O)COc1ccccc1C1CCCC1	/	-2%[21 µM]	/	/	/	/	/	/	/	/	/	/
N#C/C(=C/c1cccn1-c1cccc(C(=O)O)c1)c1ccc(Cl)cc1	25µM*	11µM*	?	-25%	-1%	11%	?	-6%	5µM*	1%	24*	?	RECQ1 inh-2=45µM*
Cc1ccnc(NS(=O)(=O)c2ccc(NC(=O)C3C4C=CC(C4)C3C(=O)O)cc2)n1 (stereo not drawn)	-5%	?	-5%	-7%	-3%	10%	/	/	-2%	/	/	/
CN(C)c1ccc(O)c2c1C[C@@H]1C[C@H]3C(N(C)C)C(=O)C(C(N)=O)=C(O)[C@@]3(O)C(=O)C1=C2O (stereo partly drawn)	/	/	?	-12%	?	-2%	-2%[57.1 µM]	10%[57.1 µM]	-11%	?	/	/
c1ccc(Cn2nnc3c(N4CCCCCC4)ncnc32)cc1	14%	8%	?	1%	-4%	14%	/	/	/	/	/	/	RECQ1 inh-2=-12%
C=C(CO)C1Cc2cc(C(C)=O)ccc2O1 (stereo not drawn)	/	20µM*	?	-7%	-8%	-2%	2%	8%	10µM*	-37%	/	/	RECQ1 inh-2=?
CCNC(=O)[C@@H]1CCCN1C(=O)[C@H](CCCN=C(N)N)NC(=O)[C@H](CC(C)C)NC(=O)[C@@H](Cc1c[nH]c2ccccc12)NC(=O)[C@H](Cc1ccc(O)cc1)NC(=O)[C@H](CO)NC(=O)[C@H](Cc1c[nH]c2ccccc12)NC(=O)[C@H](Cc1cnc[nH]1)NC(=O)[C@@H]1CCC(=O)N1	/	/	/	26%	/	/	/	/	/	/	/	/
CCN(CC)Cc1c(O)c(Cl)cc2c(C)cc(=O)oc12	22µM*	13µM*	?	-21%	?	16µM*	8%	-8%	28µM*	-44%	15*	3%	RECQ1 inh-2=56µM*
O=C(Nc1cccc(F)c1)N1CCCC2(CCN(S(=O)(=O)c3ccccc3)CC2)C1	/	4%	-14%	-2%	/	7%	/	/	/	/	/	/
O=C(CCCN1C(=O)/C(=C/c2ccco2)SC1=S)Nc1ccccc1C(=O)O	7.1µM*	20µM*	8.9µM*	9%	?	33%	-10%	119%	13µM*	-30%	3.4*	0%	RECQ1 inh conf=28µM*;RECQ1 ADP FP=50µM*
